# The entries come from a sample that favours hits as a whole.
# CD40 NFkB inh: CD40 pathway inhibition in BL2 cells; BL2 NF-kB luciferase reporter, CD40L-induced, 4 h; inhibition, % at 10 µM; 83,000 tested, 0.94% active; AID 1053188;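 active = mean inhibition of at least 50% with a set share of replicates also reaching that level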;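 note: 0% = neutral control wells and 100% = IKK inhibitor VII at 50 µM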
# The depositor's hits bear a star; [ ] = dose if it differs, or a comment.
SMILES,CD40 NFkB inh
CO[C@@H]1CN(C)C(=O)c2ccc(NC(=O)C3CCCC3)cc2OC[C@@H](C)NC[C@@H]1C,-9
O=C(NCC[C@@H]1CC[C@H](NC(=O)C2CCCC2)[C@@H](CO)O1)c1cnccn1,-11
O=C(N/N=C/c1ccc([N+](=O)[O-])o1)C1CCCC1,-2
CN(C)c1ccc2c(c1)[C@@H]1C[C@@H](CC(=O)NCc3ccccc3F)O[C@H](CO)[C@@H]1O2,-7[25 µM]
O=C(COC(=O)c1ccccc1[N+](=O)[O-])c1ccc(C2CCCCC2)cc1,91*
COc1ccc(-n2c(C)c3c(C)nnc(C)c3c2C)cc1OC,-5
CC(C)C1CC(N(C)C)=CC(=S)N1 (stereo not given),30*
COc1cccc(S(=O)(=O)N(C)C[C@@H]2OCc3ccccc3-c3c(n(C)c4ccccc34)C(=O)N([C@H](C)CO)C[C@@H]2C)c1,62*[25 µM]
C[C@H](NC(=O)C[C@H]1C[C@@H]2c3cc(NC(=O)NC4CCCC4)ccc3O[C@@H]2[C@@H](CO)O1)c1ccccc1,0
N#C[C@H]1[C@H](c2ccc(C#Cc3ccc(F)cc3)cc2)[C@@H](CO)N1C(=O)C1CCC1,54*[25 µM]
O=C(CN1C(=O)c2ccccc2S1(=O)=O)c1ccc2c(c1)OCCO2,95*
C[C@@H]1CN([C@H](C)CO)C(=O)CCCn2nncc2CO[C@@H]1CN(C)Cc1ccc(Cl)c(Cl)c1,18[25 µM]
O=C1N=C(N2CCOCC2)S/C1=C/c1ccc(-c2ccc(F)cc2)o1,-14
CNC[C@@H]1Oc2ccc(N)cc2CC(=O)N(C)C[C@@H]1C,-4
N#C[C@@H]1[C@@H](c2ccccc2)[C@H](CO)N1C(=O)c1ccc2c(c1)OCO2,9[25 µM]
N#C[C@H]1[C@H](c2ccc(C#Cc3ccc(F)cc3)cc2)[C@H](CO)N1C(=O)C1CCC1,28[25 µM]
CS(=O)(=O)c1ccc(Cl)c(C(=O)OCC(=O)NC2CCCCCCC2)c1,21
C[C@@H]1CCCCO[C@@H](CN(C)C(=O)Nc2ccc3c(c2)OCO3)[C@@H](C)CN([C@H](C)CO)C(=O)c2cc(NS(=O)(=O)c3ccc(F)cc3)ccc2O1,-15[25 µM]
N#C[C@H]1[C@H](c2ccccc2C2=CCCCC2)[C@@H](CO)N1S(=O)(=O)c1ccccc1,60*[25 µM]
COc1ccc(Br)c(C(=O)NCCC(C)C)c1,0
CC(C)[C@H](C)NC(=O)N(C)C[C@@H]1OCc2ccccc2-c2c(n(C)c3ccccc23)C(=O)N([C@H](C)CO)C[C@H]1C,12
O=C(Nc1ccc(F)cc1)N1CC(=O)N2[C@H](C1)[C@H](c1ccc(-c3cccc(F)c3)cc1)[C@@H]2CO,-3[25 µM]
CS(=O)c1ccccc1O (stereo not given),12
COCC(=O)N1[C@@H](CO)[C@@H](c2ccccc2)[C@@H]1CNC(=O)c1ccccn1,0
C/C=C/c1ccc([C@H]2[C@@H](CO)N(Cc3ccccn3)[C@H]2CNC(=O)CC)cc1,-3[25 µM]
SMILES,CD40 NFkB inh
C[C@@H]1CN([C@@H](C)CO)C(=O)Cc2cc(NS(=O)(=O)c3ccc(F)cc3)ccc2O[C@@H]1CN(C)C(=O)NC1CCCCC1,3
CNC[C@H]1OCCCC[C@@H](C)Oc2ccc(NS(=O)(=O)c3ccc(F)cc3)cc2C(=O)N([C@H](C)CO)C[C@@H]1C,-23[25 µM]
NC(=S)NN=Cc1nccc2c(C(F)(F)C(F)(F)C(F)(F)F)cccc12,31
CCCN(C)C[C@H]1OCc2cn(nn2)CCCC(=O)N([C@H](C)CO)C[C@H]1C,-10[25 µM]
CN1C(=O)c2cc(NC(=O)Cc3cccs3)ccc2OC[C@H]2O[C@@H](CC(=O)NCC3CC3)CC[C@@H]21,5
COc1ccc(C(=O)NCC2CCCN2S(=O)(=O)c2ccccc2)cc1OC (stereo not given),3
CC(=O)N1[C@@H](CO)[C@@H](c2ccccc2)C12CN(S(=O)(=O)c1ccccc1)C2,-6[25 µM]
CN(C)CC(=O)N1C[C@@H]2N[C@H](C1)C2c1ccc(-c2ccncc2)cc1 (stereo not given in full),-2[25 µM]
Cc1cccc(-n2ncc3c(N4CCOCC4)ncnc32)c1,78*
Cc1ccccc1-c1ccc(C2[C@@H]3CN(C(=O)C4CCC4)C[C@H]2N3)cc1 (stereo not given in full),5
Cc1cc(C(=O)COC(=O)c2ccc(Br)o2)c(C)n1Cc1ccco1,-17
N#CCC(=O)Nc1ccc(C(=O)OCC(=O)c2ccc3c(c2)OCO3)cc1,-63
N#C[C@@H]1[C@@H](c2ccccc2)[C@@H](CO)N1C(=O)c1cccnc1,5
CCCOC(=O)c1ccc(O)c(OC)c1,15
CC(C)C[C@@H](C=O)NC(=O)[C@H](CC(C)C)NC(=O)[C@H](CC(C)C)NC(=O)OCc1ccccc1,64*[25 µM]
CS(=O)(=O)Nc1ccc2c(c1)[C@@H]1C[C@H](CC(=O)NC3CCCC3)O[C@H](CO)[C@@H]1O2,-5[25 µM]
CO[C@@H]1CC[C@H]2CCOc3ccc(C#N)cc3C(=O)N(C)[C@H](C)C(=O)N(C)C[C@H]1O2,-1[25 µM]
C[C@H]1CN([C@@H](C)CO)C(=O)c2c(c3ccccc3n2C)-c2ccccc2CO[C@@H]1CN(C)C(=O)Nc1ccc(-c2ccccc2)cc1,-4
O=C(Nc1cccc(-c2cn3ccccc3n2)c1)c1cnccn1,-25
CC12CN3CC(C)(CN(C1)C3c1ccc3ccccc3c1O)C2=O (stereo not given),7
C[C@H]1CN([C@@H](C)CO)C(=O)c2cc(NC(=O)Cc3ccccc3)ccc2O[C@@H]1CN(C)Cc1ccc(Oc2ccccc2)cc1,6
COc1cccc(C#Cc2ccc([C@@H]3[C@@H](C#N)N(C(=O)C4CCCC4)[C@@H]3CO)cc2)c1,-27
C[C@H](NC(=O)[C@@H]1N[C@@H]2c3ccc(-c4cccnc4)c(=O)n3C[C@@H]2[C@H]1CO)c1ccccc1,9[25 µM]
CC(C)NC(=O)N(C)C[C@@H]1Oc2ccccc2CC(=O)N(C)C[C@@H]1C,0
CC=Cc1ccc2n(c1=O)C[C@H]1[C@H](CO)[C@@H](C(=O)N[C@H](C)c3ccccc3)N(C(=O)c3ccccn3)[C@@H]21 (mixture of isomers),-1[25 µM]
SMILES,CD40 NFkB inh
CO[C@@H]1CN(C)C(=O)c2cc(NC(C)=O)ccc2OC[C@H](C)N(Cc2ccncc2)C[C@@H]1C,8[25 µM]
C[C@@H](NC(=O)N(C)C[C@@H]1OCc2ccccc2-c2c(n(C)c3ccccc23)C(=O)N([C@@H](C)CO)C[C@@H]1C)c1ccccc1,3
C[C@@H]1CN([C@H](C)CO)C(=O)c2cc(NS(=O)(=O)c3ccc(Cl)cc3)ccc2O[C@@H](C)CCCCO[C@H]1CN(C)Cc1ccc(Cl)c(Cl)c1,28
Cc1ccc(S(=O)(=O)N(C)C[C@H]2OCCCC[C@@H](C)Oc3ccc(NS(=O)(=O)c4ccc(Cl)cc4)cc3C(=O)N([C@@H](C)CO)C[C@@H]2C)cc1,16
CCC(=O)NC(c1ccccc1OC)c1ccc2cccnc2c1O (stereo not given),88*
Cc1cccc(-c2ccc([C@H]3[C@@H](CO)N4CCCCN(S(=O)(=O)c5ccccc5F)C[C@@H]34)cc2)c1,-1[25 µM]
O=C(COC(=O)c1ccc(OC(F)F)cc1)Nc1ccc2c(c1)OCCO2,-6
Cc1ccccc1OCC(=O)Nc1ccc2c(c1)Cc1ccccc1-2,7
C[C@H]1CN([C@@H](C)CO)C(=O)CCCn2cc(nn2)CO[C@@H]1CN(C)Cc1ccncc1,-3
O=[N+]([O-])c1ccc2ncnc(Nc3ccc4c(c3)OCCO4)c2c1,36*
CCCCCCN1Cc2ccccc2C1,-16
N#C[C@H]1[C@@H](c2ccc(C#CC3CC3)cc2)[C@@H](CO)N1C(=O)Nc1ccc(F)cc1,2
O=C(C1CCC1)N1CC2(C1)[C@@H](c1ccccc1)[C@@H](CO)N2Cc1nccs1,-3[25 µM]
Cc1cccc(S(=O)(=O)N2CC[C@@H]3[C@H](CO)Nc4ccc(C#Cc5ccc(F)cc5)cc4[C@@H]32)c1,5[25 µM]
O=c1cc(-c2ccc(O)cc2)oc2ccc3ccccc3c12,102*
COc1ccc(C(=O)O/N=C2\C(=O)N(C)c3ccccc32)cc1,60*
CCC(=O)N1[C@@H](CO)[C@@H]2c3ccccc3N(C(=O)NC(C)C)C[C@@H]21,-8[25 µM]

# Source: PubChem
